The values below come from PubChem BioAssay (Tox21).

Each structure is given as a SMILES string. Several values for one entry are separate records, joined by “and”; a condition that tells them apart may be missing. Equal values may be shown once. Inconclusive results are not listed. More than one record can exist for a structure, and the calls need not agree. Activity calls are given as the source filed them. Calls follow the shape of the dose curve; as a rule, active = well fitted inhibition curve with a large enough effect in the repeat runs; inconclusive = weak or mixed curves; inactive = no such curve, though single readings can be large or run the other way.
% is scaled to controls: 0 for no effect and ±100 for the full control effect; potency is read from the fitted curve at half-maximal effect.

Cytochrome P450 1A2 (Homo sapiens), sequence (P05177 whole entry, looked up): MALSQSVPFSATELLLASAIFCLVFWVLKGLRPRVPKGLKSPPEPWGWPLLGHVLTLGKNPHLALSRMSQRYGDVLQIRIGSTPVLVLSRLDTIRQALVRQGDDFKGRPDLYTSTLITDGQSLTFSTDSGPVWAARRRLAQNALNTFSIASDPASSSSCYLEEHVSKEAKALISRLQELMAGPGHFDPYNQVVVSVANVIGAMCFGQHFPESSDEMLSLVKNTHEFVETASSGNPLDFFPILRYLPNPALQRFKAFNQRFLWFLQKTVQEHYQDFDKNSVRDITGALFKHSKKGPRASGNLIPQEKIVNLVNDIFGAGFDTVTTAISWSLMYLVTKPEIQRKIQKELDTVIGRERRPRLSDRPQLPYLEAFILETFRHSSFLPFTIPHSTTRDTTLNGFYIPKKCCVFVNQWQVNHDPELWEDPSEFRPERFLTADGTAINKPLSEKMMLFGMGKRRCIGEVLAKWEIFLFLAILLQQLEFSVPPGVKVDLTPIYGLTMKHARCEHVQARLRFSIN

This experiment concerns the target Cytochrome P450 1A2 (Homo sapiens) (UniProt P05177). Description: Cytochrome P450 Family 1 Subfamily A Member 2 (CYP1A2) small molecule antagonists: luciferase reporter qHTS assay (AID 1671199). Also: nearly all actives have a fitted effect of over 50% in size. The note with it: P450-Glo CYP1A2 enzyme, luciferin luminescence, 1 h; series mostly up to 115 µM; activity change, negative = inhibition: at the top concentration. The text has this: National Center for Advancing Translational Sciences [NCATS]
U.S. Environmental Protection Agency [EPA]
National Institutes of Environmental Health Sciences [NIEHS]
National Toxicology Program [NTP]
U.S. Food and Drug Administration [FDA]
Cytochrome P450 (CYP) enzymes are membrane-bound hemeproteins that play a key role in metabolism of drugs and xenobiotics. Evaluation of the effect of chemicals on CYP isozymes is useful to minimize the adverse drug reactions and toxicities in drug development process. Tox21 chemicals were tested for their effect on CYP enzyme activities by using P450-Glo (TM) screening systems (Promega Corporation, Madison, WI). These systems provide a luminescent method containing proluciferin substrates and are converted to luciferin products by CYP isozymes. The luciferin products formed are detected with a luciferin detection reagent, and the amount of light produced is proportional to CYP activity. P450-Glo (TM) CYP1A2 screening system (Catalog. No. V9770) was used to detect the compounds that interfere in CYP1A2 activity. The positive control compound used for CYP1A2 assay is furafylline (Sigma-Aldrich, St. Louis, MO).
Tox21 Assay Protocol Summary:
Two ul of enzyme-substrate mix was dispensed into medium binding white/solid 1536-well plates (Greiner Bio-One North America Inc., Monroe, NC) using a BioRaptr Flying Reagent Dispenser (FRD, Beckman Coulter, Brea, CA). Compounds dissolved in DMSO and positive control (furafyllline) were transferred to the assay plates at 23 nl using a Pintool station (Wako, San Diego, CA). The assay plates were incubated at room temperature for 10 min. Then 2 ul of NADPH regeneration solution was added to each well of the assay plates using an FRD and incubated at room temperature for 1 h. The reaction was stopped by adding 4 ul of detection reagent using an FRD and after 20 min incubation at room temperature the luminescence signal was measured using a ViewLux plate reader (Perkin Elmer, Shelton, CT). Data were expressed as relative luminescence units.
With `CN(CCOc1ccc(CC2SC(=O)NC2=O)cc1)c1ccccn1` (stereo not given), the “activity change, negative = inhibition” value was 3.95% [at 53 µM] (inactive).
For `Cn1c([N+](=O)[O-])cnc1COC(N)=O`, the Potency entry is “inactive”.
Same read-out and setting: the same measure for `CCCCC(CC)COC(=O)CCCCCCCC(=O)OCC(CC)CCCC` (stereo not given): 35.6 µM (active) and inactive.
Turning to `C=C(C#N)C(=O)OCC`, the “activity change, negative = inhibition” value was -0.941% (inactive).
Turning to `C=C1C2CCC(C2)C1(C)C` (stereo not given), the Potency result is “inactive and 39.9 µM (active)”.
Still for that read-out and setting: with `CCCCC(CC)COC(=O)/C=C\C(=O)OCC(CC)CCCC` (stereo not given) the figure was 35.6 µM (active); with `CC1COc2ccccc2N1C(=O)C(Cl)Cl` (stereo not given), 79.5 µM (active) and inactive.
`CC(C)(CO)COC(=O)C(C)(C)CO`: the “activity change, negative = inhibition” value is -29.9% (inactive).
Regarding `Oc1c(Cl)cc(Cl)c(Cl)c1Cl`, the Potency is 62 µM (active) and 63.3 µM (active).
Still for that read-out and setting: the same measure for `O=C1O[C@H](CO)[C@@H](O)[C@H](O)[C@H]1O`: “inactive”; for `OC[C@@H](O)[C@H](O)[C@H](O)[C@@H](O)CO`: “inactive”; for `Cc1ccc(C)c(C)c1`: “inactive and 29.6 µM (active)”.
As to `CC(C)(N=C=O)c1cccc(C(C)(C)N=C=O)c1`, the Potency result was “inactive”.
On to `CCc1ccc(O)cc1`, for which the “activity change, negative = inhibition” value is -20.7% (inactive).
As to `OCC#CCO`, the “activity change, negative = inhibition” value is -21.4% (inactive).
As for `OCCOCCOCCOCCO`, the Potency was 39.9 µM (active).
On to `NCCNCCNCCNCCN`, for which the activity change, negative = inhibition is 8.65% [at 10.5 µM] (inactive).
`CCOC(=O)C1OC1c1ccccc1` (stereo not given): the Potency is 32.4 µM (active) and 22.4 µM (active).
The same measure, in the same setting: with `O=C(Cl)c1c(Cl)c(Cl)c(C(=O)Cl)c(Cl)c1Cl` the entry was “inactive”.
On to `O=[N+]([O-])c1cccc(Cl)c1`, for which the “activity change, negative = inhibition” value was -30.8% (inactive).
On to `c1ccc2ccccc2c1`, for which the Potency is 70.7 µM (active) and inactive.
On the same count and under the same terms, with `Clc1ccc(Cl)c(Cl)c1Cl` the entry was “inactive and 39.9 µM (active)”.
As for `O=S(=O)(O)c1cc(S(=O)(=O)O)c2c(N=Nc3ccccc3)c(O)ccc2c1`, the Potency entry is “inactive”.
`O=C(c1cc(O)c(O)c(O)c1)c1ccc(O)c(O)c1O`: the Potency is 39.8 µM (active) and 39.9 µM (active) and inactive.
As to `CCCCCCCCCCCCOCC1CO1` (stereo not given), the Potency was 63.4 µM (active).
With `CCc1ccccc1O`, the Potency was 31.6 µM (active).
`CC[Si](OC(C)=O)(OC(C)=O)OC(C)=O`: the “activity change, negative = inhibition” value was -13.6% (inactive).
On the same count and under the same terms, the same measure for `OC[C@@H](O)[C@@H](O)[C@H](O)[C@@H](O)CO`: -14.4% (inactive); for `C=C(C)C(=O)OCCCCCC`: -11.6% (inactive).
On to `CC1(C)CC(N=C=O)CC(C)(CN=C=O)C1` (stereo not given), for which the “activity change, negative = inhibition” value is -18.3% (inactive).
Take `C[C@@H](O)[C@H]1C(=O)N2C(C(=O)O)=C(S[C@@H]3CN[C@H](C(=O)N(C)C)C3)[C@H](C)[C@H]12`: the Potency was 15.5 µM (active) and inactive.
The same measure, in the same setting: with `Cc1cc(O)c2c(c1)C(=O)c1cc(O)cc(O)c1C2=O` the figure was 8.94 µM (active).
Turning to `OC1CCCC1`, the “activity change, negative = inhibition” value was -9.46% (inactive).
With `O=C(Oc1ccccc1)c1ccc(O)cc1`, the Potency was 28.5 µM (active) and 35.6 µM (active).
With `CCOC(=O)/C=C\C(=O)OCC`, the Potency result is “inactive”.
`O=C(O)c1cc(-c2ccccc2)nc2ccccc12`: the Potency is 36.9 µM (active).
For `CCCCNC(N)=O`, the Potency result is “inactive”.
With `O=c1c(-c2ccc(O)cc2)coc2cc(O)ccc12`, the Potency is 31.4 µM (active) and 39.9 µM (active).
The same measure, in the same setting: with `Oc1ccc(OCc2ccccc2)cc1` the figure was 19.6 µM (active) and 15.5 µM (active); with `CC1=CC[C@H]2C[C@@H]1C2(C)C`, “inactive”.
